G9a block – inhibitors of human histone lysine methyltransferase G9a. G9a H3K9 monomethylation, AlphaScreen, 2 h. AID 504332. hit rate 8.8% among 350,000. Potency, µM (highest dose often 102 µM), for inactives: top-dose activity, negative = inhibition, usual class: inhibitors. Q96KQ7; note: potency is the fitted concentration of half-maximal effect; % is set by controls: 0 for no effect and ±100 for the full control effect; nearly all actives have a fitted effect of over 75% in size
Target sequence (Q96KQ7 913-1193 limits assumed): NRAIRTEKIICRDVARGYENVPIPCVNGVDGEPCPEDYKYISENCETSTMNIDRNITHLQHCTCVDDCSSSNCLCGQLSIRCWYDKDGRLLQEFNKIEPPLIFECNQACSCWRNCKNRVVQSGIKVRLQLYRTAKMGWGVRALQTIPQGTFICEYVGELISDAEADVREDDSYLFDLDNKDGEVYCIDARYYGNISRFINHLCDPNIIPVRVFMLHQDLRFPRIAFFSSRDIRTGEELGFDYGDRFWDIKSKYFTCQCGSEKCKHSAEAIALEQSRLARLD
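Signal arises when biotinylated H3K9 peptide, once monomethylated, bridges streptavidin donor and antibody-captured acceptor beads. Enzyme at 20 nM was preincubated 15 min with test compounds; peptide 500 nM and SAM 20 uM then reacted for 2 h.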
Tau FP inhib – tau fibrillization inhibition (FP) | Potency, µM (titrated, usually from 57.7 µM), without a hit: at the highest dose activity, negative = inhibition, usual class: inhibitors | K18 P301L tau heparin fibrillization, Alexa594 FP, 6 h | hit rate 0.39% among 280,000; note: potency is the fitted concentration of half-maximal effect; % is set by controls: 0 for no effect and ±100 for the full control effect; nearly all actives have a fitted effect of over 55% in size
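Human K18 P301L fragment (15 uM unlabeled plus 0.24 uM Alexa 594-labeled) in 100 mM sodium acetate pH 7 with compound, aggregation induced by 20 uM heparin for 6 hr at 37 C. ThT (30 uM) added for 1 hr, then Alexa 594 FP read.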
Sfp inh – Sfp phosphopantetheinyl transferase inhibition | Q9F4F7 | Biochemical Sfp PPTase activity, qHTS | Potency, µM, inactives show largest response in the series, negative = inhibition, most hits filed as inhibitors | hit rate 3.5% among 310,000;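 note: the enzyme is Sfp with the accession as filed and its product quenches rhodamine fluorescence; potency is the fitted concentration of half-maximal effect; 0% = enzyme reaction without inhibitor and -100% = no enzyme wells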
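Sfp 15 nM + cpd, 15 min RT; start w/ rhodamine-CoA 5 uM, BHQ-2-YbbR 12.5 uM (final); 50 mM Hepes pH 7.6, 10 mM MgCl2, 0.01% NP-40, 0.01% BSA; read 525/598 nm at 0 and 30 min.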
Tau ThT inhib – tau fibrillization inhibition (ThT binding) | Potency, µM (doses to about 57.4 µM), for the others: top-dose activity, negative = inhibition, actives largely listed as inhibitors | hit rate 2.1% among 270,000 | P10636 | recombinant tau K18 P301L, heparin-induced fibrillization, ThT fluorescence | AID 1460; note: potency is the fitted concentration of half-maximal effect; % is set by controls: 0 for no effect and ±100 for the full control effect; nearly all actives have a fitted effect of over 55% in size
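Heparin-induced fibrillization of the P301L-mutant K18 repeat-domain fragment of human tau was followed by ThT binding in quantitative high-throughput format.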
Coupling enz – inhibits coupling enzyme system, counter-screen for aldolase hits. coupling enzyme system counterscreen, AmpLite Red fluorescence. activity change, negative = inhibition, % at 58.2 µM, hits read low. hit rate 0.67% among 290,000; in the data active = activity change below about -30%; note: % is set by controls: 0 for no effect and ±100 for the full control effect
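First, compound is pin-transferred into glyceraldehyde-3-phosphate coupling-enzyme reagent at 57.5 uM final and held 10 min at RT. Next, substrate, coupling system and AmpLite Red are added. After 20 min RT, fluorescence (525/598 nm) is read.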
Tau fluor counter – counter-screen for tau fibril formation inhibitors | tau K18 P301L (four-repeat tau fragment) Alexa594 fluorescence, heparin fibrillization | Potency, µM (highest dose often 57.7 µM), for inactives: at the top dose activity change, negative = decrease | hit rate 0.93% among 280,000 | AID 1463; note: potency is the fitted concentration of half-maximal effect; % is set by controls: 0 for no effect and ±100 for the full control effect; nearly all actives have a fitted effect of over 55% in size
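Human K18 P301L tau (15 uM unlabeled plus 0.24 uM Alexa 594-labeled, final) in 100 mM sodium acetate pH 7 was mixed with compound and 20 uM heparin and incubated 6 hr at 37 C.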
CASP1 redox cat – inhibits human caspase-1 in catalase buffer, redox counter-screen; shares compounds with Coupling enz; caspase-1 Ac-WEHD-AFC fluorescence rate, catalase buffer; Potency, µM (highest dose often 57.5 µM), for the others: top-dose activity change, negative = inhibition, most hits filed as inhibitors; 30 tested, under 10 active; active = well fitted inhibition curve with a large enough effect in the main read-out, with a control signal flat; inconclusive = small, poorly fitted or top-dose-only effect, or a change in a side signal; inactive = no such curve, though single readings can be large or run the other way
Casp1 confirm – confirmation of allosteric or competitive inhibitors of human caspase-1; hit rate 20% among 60; purified caspase-1, fluorogenic substrate cleavage; Potency, µM (series often up to 57.5 µM), inactives show top-dose activity change, negative = inhibition, usual class: inhibitors; shares compounds with Coupling enz; active = well fitted inhibition curve with a large enough effect in the main read-out, with a control signal flat; inconclusive = small, poorly fitted or top-dose-only effect, or a change in a side signal; inactive = no such curve, though single readings can be large or run the other way
Casp7 confirm – blocks human caspase-7 activity in concentration-response | shares compounds with Coupling enz | recombinant caspase-7, fluorogenic substrate cleavage | Potency, µM (titrated, usually from 57.5 µM), for the others: top-dose activity change, negative = inhibition, usual class: inhibitors | 60 tested, under 10 active; active = well fitted inhibition curve with a large enough effect in the main read-out, with a control signal flat, not every such curve was filed as active; inconclusive = small, poorly fitted or top-dose-only effect, or a change in a side signal; inactive = no such curve, though single readings can be large or run the other way
Target sequence (P55210 24-198 limits assumed): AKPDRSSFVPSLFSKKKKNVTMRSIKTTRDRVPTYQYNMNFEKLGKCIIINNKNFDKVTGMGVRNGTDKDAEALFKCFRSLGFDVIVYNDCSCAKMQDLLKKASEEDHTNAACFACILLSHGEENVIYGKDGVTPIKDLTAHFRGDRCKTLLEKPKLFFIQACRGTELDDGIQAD
Target sequence (P55210 207-303 limits assumed): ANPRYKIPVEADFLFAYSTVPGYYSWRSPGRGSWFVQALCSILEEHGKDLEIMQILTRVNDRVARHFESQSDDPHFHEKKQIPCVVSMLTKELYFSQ
Casp7 cysteine – inhibits caspase-7 in cysteine buffer, redox counter-screen; AID 908; Potency, µM (doses to about 57.5 µM), for inactives: top-dose activity change, negative = inhibition, hits mostly inhibitors; caspase-7 enzyme with cysteine, fluorogenic substrate, redox counterscreen; shares compounds with Coupling enz; 60 tested, under 10 active; active = well fitted inhibition curve with a large enough effect in the main read-out, with a control signal flat; inconclusive = small, poorly fitted or top-dose-only effect, or a change in a side signal; inactive = no such curve, though single readings can be large or run the other way
Casp7 catalase – counter-screen for redox active caspase-7 inhibitors: catalase buffer; shares compounds with Coupling enz; Caspase-7 Ac-DEVD-AFC fluorescence rate, catalase buffer; Potency, µM (highest dose often 57.5 µM), inactives show at the top dose activity, negative = inhibition, hits mostly inhibitors; 30 tested, under 10 active; AID 909; active = well fitted inhibition curve with a large enough effect in the main read-out, with a control signal flat; inconclusive = small, poorly fitted or top-dose-only effect, or a change in a side signal; inactive = no such curve, though single readings can be large or run the other way
Casp1 cysteine – caspase-1 inhibition with cysteine present; 60 tested, under 10 active; Potency, µM (series often up to 57.5 µM), inactives show top-dose activity change, negative = inhibition, actives largely listed as inhibitors; recombinant caspase-1, fluorogenic substrate, cysteine buffer; shares compounds with Coupling enz; active = well fitted inhibition curve with a large enough effect in the main read-out, with a control signal flat; inconclusive = small, poorly fitted or top-dose-only effect, or a change in a side signal; inactive = no such curve, though single readings can be large or run the other way
Active calls of the source: *; ? = inconclusive; . = not tested or not shown; ! = a repeat was not active; [ ] = another dose, or the depositor's remark. The list is not random: actives were taken first. Their share in the collection is about 11%. Unless noted, calls come from the whole dose curve; as a rule, active = well fitted curve in the direction sought with a large enough effect; inconclusive = small, poorly fitted or top-dose-only effect, or another doubt; inactive = no such curve, though single readings can be large; an effect the other way counts as inactive or inconclusive.

SMILES	G9a block	Tau FP inhib	Sfp inh	Tau ThT inhib	Coupling enz	Tau fluor counter	CASP1 redox cat	Casp1 confirm	Casp7 confirm	Casp7 cysteine	Casp7 catalase	Casp1 cysteine
Cc1ccc(CNc2ccc(O)cc2)cc1	?	8.91µM*	?	3.55µM*	-46.0*	?	.	-13.4%	-5.5%	-8.9%	.	3.1%
COc1ccc(C2CC(=O)N3CN(c4ccc(C)c(Cl)c4)CSC3=C2C#N)cc1OC (stereo not drawn)	3.98µM*	22.4µM*	7.08µM*	14.1µM*	-38.1*	-28.1%	-2.3%	-7.7%	-3.7%	-6.1%	-5.1%	3.2%
Cc1ccc(C2(C)NC(=O)N(CC(=O)Nc3ccccc3N3CCCCC3)C2=O)cc1 (stereo not drawn)	-47.8%	.	.	.	.	.	.	.	.	.	.	.
O=C(O)c1cc(O)c2c(c1)C(=O)c1cccc(O)c1C2=O	39.8µM*	?	56.2µM*!	17.8µM*	-8.3	17.8µM*![quencher]	?	?	-1.4%	0.7%	-15.6%	?
O=C1C(Cl)=C(NCCN2CCOCC2)C(=O)c2ncccc21	.	?	-1.5%	12.6µM*	-12.0	?	.	2.51µM*	?	-5.0%	.	-2.4%
CCOC(=O)c1c(C)[nH]c(C(=O)OC)c1CCC(=O)OC	-38.8%[12.7 µM]	-7.9%	-3.7%	-2.4%	-0.6	-4.1%	.	.	.	.	.	.
CC(=O)[C@@H]1[C@@H]2C(=O)N(c3ccc(F)c(Cl)c3)C(=O)[C@@H]2C2c3ccccc3C=CN21 (stereo partly drawn)	6.31µM*	-2.5%	11.0%	?	-1.5	-17.4%	?	-75.7%	-33.9%	-3.3%	-25.3%	?
CCC(C(=O)OCc1cc(=O)n2nc(C)sc2n1)c1ccccc1 (stereo not drawn)	19.1%[59 µM]	2.0%	.	-0.8%	.	-4.9%	.	.	.	.	.	.
O=C(NCCCc1ccc(F)cc1)C1CCC(=O)N(CC2CCCCC2)C1 (stereo not drawn)	34.9%	.	12.3%	.	.	.	.	.	.	.	.	.
